Screens deposited in PubChem by several laboratories.
Sampled rows, rich in hits. Any-hit rate of the full collection: about 2.2%.
aSyn UTR inh = 5' untranslated region of α-synuclein, MLPCN primary screen; alpha-synuclein 5'UTR reporter, inhibitor activity; inhibition, % (tested at 7.5 µM); 300,000 tested, 0.82% active; in the data active = inhibition above about 60%;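 note: H4 neuroglioblastoma cells stably carrying SNCA 5'UTR luciferase fusion; 0% = DMSO wells and 100% = positive control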
Ba/F3 V617F tox = reduce viability of Ba/F3 cells dependent on JAK2V617F. Ba/F3 EpoR-JAK2V617F viability, ATP luminescence. AID 1446. 220,000 tested, 1.1% active. inhibition, % at 5.6 µM;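 active = inhibition above the campaign mean plus 3 SD over all tested compounds, cut at about 24% in these data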;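 note: cytokine-independent growth of Ba/F3 cells driven by EpoR plus mutant JAK2; 0% = DMSO-treated cells and 100% = JAK inhibitor I control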
BaF3 tox = counter-screen for JAK2V617F inhibitors: parental Ba/F3 viability inhibitors; CellTiter-Glo ATP luminescence; inhibition, % at 5.6 µM; 220,000 tested, 1.1% active; AID 1486;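 active = inhibition above a per-campaign cutoff, the mean inhibition of all tested compounds plus 3 SD, cut at about 27% in these data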;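 note: 0% = DMSO wells and 100% = JAK Inhibitor I control wells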
KLF5 inh = kruppel-like factor 5 inhibition. 290,000 tested, 0.23% active. inhibition, % at 5 µM. DLD-1 KLF5 promoter-luciferase reporter, luminescence;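 active = inhibition above a per-plate limit of that plate's mean compound inhibition plus 3 SD, cut at about 60% in these data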;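 note: 0% = DMSO wells and 100% = LY294002 at 200 µM; higher means less KLF5 promoter-driven luciferase light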
APP 5UTR inh = APP translation inhibition. SH-SY5Y APP 5'UTR-luciferase reporter, luminescence. inhibition, % at 2 µM. 190,000 tested, 0.82% active. AID 1285;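 active = inhibition above a set limit, derived from the sample mean plus 3 SD, cut at about 45% in these data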
IEC-6 tox-1 = IEC-6 cytotoxicity, counter-screen for KLF5 inhibitors; luminescence viability; inhibition, % at 5 µM; 290,000 tested, 0.78% active; in the data active = inhibition above about 22%;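 note: 0% = plate median of test compound wells and 100% = cytotoxic reference compound wells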
KLF5 confirm = confirmation of KLF5 inhibitors; inhibition, % at 4 µM; DLD-1 KLF5 promoter firefly luciferase reporter, luminescence; shares compounds with KLF5 inh; 610 tested, 79% active;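 active = inhibition above a set limit taken from the earlier primary screen, cut at about 63% in these data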;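 note: 0% = DMSO wells and 100% = LY294002 at 200 µM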
IEC-6 tox-2 = rat IEC-6 cytotoxicity, KLF5 inhibitor counter-screen. AID 1905. shares compounds with KLF5 inh. inhibition, % at 4 µM. IEC-6 rat intestinal cells, viability luminescence. 610 tested, 56% active; in the data active = inhibition above about 23%;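 note: cells exposed to compounds for 48 hours before viability read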
An asterisk follows results filed as active; x = not tested or not shown.

SMILES	aSyn UTR inh	Ba/F3 V617F tox	BaF3 tox	KLF5 inh	APP 5UTR inh	IEC-6 tox-1	KLF5 confirm	IEC-6 tox-2
O=c1cnnc(N/N=C/c2ccccn2)[nH]1	74.8*	40.7*	50.6*	75.7*	x	8.2	71.6*	49.7*
COc1cc(C2C(C#N)=C(C)NC3=C2C(=O)c2ccccc23)cc(OC)c1OC (stereo not drawn)	x	88.5*	73.6*	77.6*	4.2	93.7*	42.9	44.7*
O=C(NCc1ccco1)c1cc([N+](=O)[O-])ccc1N1CCCCC1	2.3	0.8	4.1	-31.5	-2.5	3.4	x	x
CN1CCCc2cc3c(C(F)(F)F)cc(=O)oc3nc21	1.3	-1.9	0.9	-2.5	-18.2	3.8	x	x
COc1ccccc1Nc1nc(N)nc(CCl)n1	-12.0	-1.5	2.4	-24.5	x	0.2	x	x
Fc1ccc(-c2nnc(NC3=NCCCCC3)o2)cc1	98.3*	10.5	11.3	72.5*	-44.9	11.8	40.8	1.1
CCc1nnc(N/N=C/c2ccc(-c3ccc([N+](=O)[O-])cc3)o2)n1N	-13.2	1.4	6.3	-16.2	13.8	9.8	x	x
ClCC1CN(Cc2ccccc2Cl)CCO1 (stereo not drawn)	-16.9	1.8	3.1	-16.5	6.6	0.2	x	x
O=C(CCN1CCN(S(=O)(=O)c2ccc(Cl)cc2)CC1)Nc1ccc(F)cc1	-11.3	x	x	-19.4	x	1.4	x	x
CN(C(=O)COC(=O)/C=C/c1cccc([N+](=O)[O-])c1)C1CCS(=O)(=O)C1 (stereo not drawn)	-22.4	-2.6	0.0	83.2*	x	-5.0	97.4*	-3.4
CS(=O)(=O)c1ccc(Cl)c(NC(=O)CSC(=S)N2CCCC2)c1	31.7	x	x	-9.7	x	1.3	x	x
COc1ccc(S(=O)(=O)Nc2c(C(=O)O)[nH]c3ccc(OC)cc23)cc1	-1.4	x	x	-17.0	x	1.1	x	x
O=C(COc1ccc(Cl)cc1)NCc1nnc(SCC(=O)N2CCCCCC2)o1	-3.4	0.9	6.2	-22.7	6.3	-5.1	x	x
O=C(CSc1nnc2ccc(-c3ccncc3)nn12)c1cccs1	14.9	2.8	5.5	62.6*	-14.3	0.4	-14.8	-5.6
Cc1ccc(-c2nc3ccc(Cl)cc3n2OC(C)C(=O)O)cc1 (stereo not drawn)	-126.7	9.4	13.0	66.3*	-116.5	3.5	-16.7	9.3
Oc1cccc(C(Nc2nccs2)c2ccc3cccnc3c2O)c1 (stereo not drawn)	132.3*	68.4*	64.8*	73.9*	73.3*	47.6*	91.5*	63.4*
O=C(Nc1ccc(N2CCN(C(=O)c3cccs3)CC2)cc1)c1ccco1	-11.1	x	x	-9.2	x	-0.2	x	x
CC1(C)Oc2ccccc2OC1(O)c1ccc2ccccc2n1 (stereo not drawn)	-4.6	1.6	6.0	27.3	6.6	7.8	x	x
COc1cc(C(=O)Nc2sc3c(c2C(=O)O)CCC(C)C3)cc(OC)c1OC (stereo not drawn)	55.9	x	x	73.8*	x	-5.7	20.4	5.2
O=C(CCN1C(=O)c2ccccc2S1(=O)=O)Nc1ccc2c(c1)OCCO2	1.4	-0.4	0.0	-14.2	3.0	-4.2	x	x
Cn1cccc1-c1cc(C(=O)N/N=C/c2cc(Br)ccc2O)[nH]n1	70.5*	x	x	65.3*	x	12.2	78.8*	-2.2
CCOC(=O)c1[nH]c(C)c(C(=O)NCC2CCCO2)c1C (stereo not drawn)	9.7	-1.7	4.8	11.5	-12.4	1.9	x	x
COc1ccccc1NC(=O)c1cnc(Nc2ccccc2OC)c2ccccc12	100.7*	85.4*	82.7*	71.9*	93.8*	68.9*	71.3*	47.3*
Cc1onc(-c2c(Cl)cccc2Cl)c1/C(N)=N/OC(=O)C1CC1	5.0	-5.1	1.0	-31.3	x	-1.4	x	x
Cc1nnc(SCC(=O)Nc2nsc(-c3ccccc3)n2)s1	-37.6	-1.7	2.8	-31.1	-23.1	-5.9	x	x
SMILES	aSyn UTR inh	Ba/F3 V617F tox	BaF3 tox	KLF5 inh	APP 5UTR inh	IEC-6 tox-1	KLF5 confirm	IEC-6 tox-2
Cc1nn(C(C)(C)C)c(C)c1/C=N/OC(=O)Nc1ccc(Cl)cc1	94.2*	3.9	0.3	97.6*	x	-2.7	105.4*	-1.2
COc1cc(C(=O)N/N=C(\C)Cc2ccccc2)cc(OC)c1OC	34.1	86.2*	80.4*	75.9*	94.3*	83.6*	-13.2	0.2
CC(C)Oc1ccccc1C1CC(=O)Nc2cc3c(cc21)OCO3 (stereo not drawn)	90.6*	73.2*	75.5*	87.0*	91.9*	84.1*	82.7*	63.8*
CN1C(=O)c2ccc(NC(=O)CCS(=O)(=O)c3ccccc3)cc2C1=O	20.5	3.9	4.4	-7.7	-39.0	-3.8	x	x
COc1ccc(OC)c(NC(=O)C(C)N2c3cccc4cccc(c34)S2(=O)=O)c1 (stereo not drawn)	4.0	x	x	16.8	x	5.0	x	x
CC(=O)c1ccc(Nc2cc(C)nc3c(C)cc(C)cc23)cc1	21.1	81.1*	81.4*	67.4*	89.1*	73.2*	78.9*	49.5*
